Pf growth 96h – inhibits malaria parasite growth, 96 h; P. falciparum luciferase reporter growth, 96 h; Potency, µM (top dose mostly 28.7 µM), without a hit: top-dose activity change, negative = inhibition, hits mostly inhibitors; 6.9% of 320,000 active; also: potency is read from the fitted curve at half-maximal effect; % is scaled to controls: 0 for no effect and ±100 for the full control effect
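Readout is luminescence from an integrated firefly luciferase in P. falciparum. Red cells, 2% hematocrit and 0.05% parasitemia final, were cultured with compound through two parasite generations (96 hours) at 37 C, 5% CO2.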
Cycloheximide cs – affects cycloheximide protein synthesis inhibition readout, counter-screen; cell reporter, cycloheximide protein synthesis inhibition counterscreen; max response, %; 12% of 300,000 active; in the data active = max response mostly above about 13%, no sharp cut-off; inactive = mostly below about 14%; also: read at 38.3 µM for the half of the compounds with a filed dose; 0% is about no effect
Shiga inhibitor – inhibitors of Shiga toxin in Vero cells; Vero cells, Shiga toxin protein synthesis inhibition reporter; inhibition, % at 38.7 µM; 9.2% of 290,000 active; in the data active = inhibition mostly above about 28%, no sharp cut-off; inactive = mostly below about 43%; also: 0% is about no effect
Pf growth 48h – P. falciparum growth inhibition at 48 hours (one generation) | P. falciparum luciferase growth in erythrocytes, 48 h | Potency, µM (series often up to 28.7 µM), for inactives: at the top dose activity change, negative = inhibition, most hits filed as inhibitors | 5.9% of 310,000 active; also: potency is read from the fitted curve at half-maximal effect; % is scaled to controls: 0 for no effect and ±100 for the full control effect
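Growth was read as firefly luciferase luminescence after a 48 h, 37 C, 5% CO2 exposure of compounds to reporter-bearing P. falciparum cultures (0.1% parasitemia, 2% hematocrit final) in Albumax-supplemented RPMI 1640.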
* = called active by the depositor; [ ] = another dose, or the depositor's remark. An excerpt weighted towards active compounds, which were near 21% of everything screened. Unless noted, calls follow the shape of the dose curve; as a rule, active = well fitted inhibition curve with a large enough effect; inconclusive = small, poorly fitted or top-dose-only effect, or another doubt; inactive = no such curve, though single readings can be large or run the other way.

Screening CC(C)N(CCn1c(=S)[nH]c2ccccc2c1=O)C(C)C returned Pf growth 96h 2.9µM*, Cycloheximide cs -2 and Shiga inhibitor -13.
CC(=O)c1ccc(NC(=O)NCc2ccc(F)cc2)cc1 was read as Pf growth 96h 23%, Cycloheximide cs 14*, Shiga inhibitor 6 and Pf growth 48h 19%[5.75 µM].
`O=C(NCc1ccc2c(c1)OCO2)c1ccc2c(c1)OCO2` gave Pf growth 96h -16%, Cycloheximide cs 26*, Shiga inhibitor 46* and Pf growth 48h 33%.
`CCCn1c(=S)[nH]c2cc(C(=O)N3CCN(C4CCCCC4)CC3)ccc2c1=O` gave Pf growth 96h 10µM*, Cycloheximide cs 10, Shiga inhibitor -9 and Pf growth 48h 0%.
`CCCn1c(=S)[nH]c2cc(C(=O)N(CCO)Cc3ccccc3)ccc2c1=O` gave Pf growth 96h -17%, Cycloheximide cs -1, Shiga inhibitor -5 and Pf growth 48h 25%.
Screening COc1cc(CCC(=O)Nc2ccc(S(=O)(=O)NC3=NCCCCC3)cc2)cc(OC)c1OC returned Pf growth 96h 10µM*, Cycloheximide cs 0, Shiga inhibitor 16 and Pf growth 48h -29%.
`O=C(NCc1ccc(F)cc1)C1CCN(S(=O)(=O)c2cccc3nonc23)CC1` gave Pf growth 96h 4%, Cycloheximide cs -3, Shiga inhibitor -6 and Pf growth 48h -15%.
For NC(=O)c1ccc(-c2nnn(CC(=O)Nc3cccc(S(=O)(=O)N4CCCC4)c3)n2)cc1 the results were Pf growth 96h -2% and Pf growth 48h -5%.
For Cc1cc(C)c(NC(=O)c2cc(C(=O)O)ccc2C(=O)O)c([N+](=O)[O-])c1 the results were Pf growth 96h 2.3µM*, Cycloheximide cs -3, Shiga inhibitor -3 and Pf growth 48h -5%.
For O=[N+]([O-])c1cccnc1Sc1n[nH]c(-c2ccc(Cl)cc2)n1 the results were Pf growth 96h 62%, Cycloheximide cs 37*, Shiga inhibitor 55* and Pf growth 48h 60%.
CC(C)c1ccc(NC(=O)NCc2ccc(F)cc2)cc1 was read as Pf growth 96h 33%, Cycloheximide cs 10, Shiga inhibitor 38 and Pf growth 48h inconclusive.
For CN(C)c1ccc(-[n+]2c(-c3ccccc3)cc(-c3ccccc3)cc2-c2ccccc2)cc1 the results were Pf growth 96h inconclusive, Cycloheximide cs -12, Shiga inhibitor -33 and Pf growth 48h inconclusive.
For O=C(NCc1cccc(Cl)c1)c1ccc2c(c1)OCCO2 the results were Pf growth 96h 93%, Cycloheximide cs 21* and Pf growth 48h 15%.
`O=C(NCCCO)C(=O)NCc1ccncc1` gave Pf growth 96h inconclusive, Cycloheximide cs -4, Shiga inhibitor -3 and Pf growth 48h 2%.
CCCc1c(NC(=O)Nc2ccc(F)cc2)cnn1-c1ccc(Cl)cc1 was read as Pf growth 96h inconclusive, Cycloheximide cs 1, Shiga inhibitor -13 and Pf growth 48h 6.6µM*.
`N=c1c2c(ncn1Cc1ccco1)Oc1ccc3ccccc3c1C2c1ccccc1` (configuration not stated) gave Pf growth 96h inconclusive, Cycloheximide cs 20*, Shiga inhibitor active and Pf growth 48h 10µM*.
CC(=O)Nc1ccc(Cc2ccncc2)cc1 was read as Pf growth 96h -25%, Cycloheximide cs 7, Shiga inhibitor -3 and Pf growth 48h 20%.
`COc1cc(/C=C\C(=O)NCc2ccc3[nH]c(C)cc3c2)cc(OC)c1OC` gave Pf growth 96h 13µM*, Cycloheximide cs -2, Shiga inhibitor -2 and Pf growth 48h 12µM*.
`CCN(Cc1ccccc1)C(=O)COC(=O)Cn1cnc2ccccc21` gave Pf growth 96h 24%, Cycloheximide cs -2, Shiga inhibitor 28 and Pf growth 48h 15%.
For COC(=O)c1ccc(OCc2cc(=O)n3ccsc3n2)cc1 the results were Pf growth 96h 128%, Cycloheximide cs 49*, Shiga inhibitor 142* and Pf growth 48h 52%.
O=[N+]([O-])c1cccnc1Sc1ccc(Cl)cc1 was read as Pf growth 96h 10%, Cycloheximide cs -7 and Shiga inhibitor 24.
`O=C(CNS(=O)(=O)c1ccccc1)NCC(=O)N1CCCCC1` gave Pf growth 96h 0%, Cycloheximide cs -3, Shiga inhibitor -4 and Pf growth 48h 47%.
O=C(NCc1ccc(F)cc1)Nc1ccccc1 was read as Pf growth 96h 0%, Cycloheximide cs 37*, Shiga inhibitor 79* and Pf growth 48h 79%.
`COc1ccc(-c2[nH]ncc2CN(C)C(C)c2cccs2)c(F)c1` (configuration not stated) gave Pf growth 96h 12µM*, Cycloheximide cs -2, Shiga inhibitor -8 and Pf growth 48h -21%.
Screening O=C(/C=C/c1ccc2c(c1)OCO2)NCCSCc1ccc(Cl)cc1Cl returned Pf growth 96h 47%, Cycloheximide cs -1, Shiga inhibitor 9 and Pf growth 48h 8%.
For COc1ccc(CNC(=O)N2CCc3ccccc3C2)cc1Cl the results were Pf growth 96h 3%, Cycloheximide cs 14*, Shiga inhibitor -1 and Pf growth 48h 12%.
Screening CCOc1cccc2cc(C(C)=O)oc12 returned Pf growth 96h -10%, Cycloheximide cs -6, Shiga inhibitor -5 and Pf growth 48h 31%.
`Cc1noc(C)c1COC(=O)c1cnc(Cl)c(Cl)c1` gave Pf growth 96h 8%, Cycloheximide cs 5, Shiga inhibitor -3 and Pf growth 48h -3%.
N#C/C(=C/c1ccco1)c1nc2ccccc2s1 was read as Pf growth 96h -12%, Cycloheximide cs 94*, Shiga inhibitor 119* and Pf growth 48h 32%.
Screening CCOc1ncccc1C(=O)Nc1ccc(S(=O)(=O)NC2=NCCCCC2)cc1 returned Pf growth 96h -29%, Cycloheximide cs -2, Shiga inhibitor 1 and Pf growth 48h -15%.
Screening Cc1cc(Cl)ccc1OCC(=O)N/N=C1\CC2C=CCC12 (configuration not stated) returned Pf growth 96h -4%, Cycloheximide cs -3, Shiga inhibitor -2 and Pf growth 48h 12%.
For Cc1ccc(-c2cc(-c3ccccc3)cc(-c3ccccc3)[n+]2-c2ccccc2)cc1 the results were Pf growth 96h 0.33µM* and Pf growth 48h 0.37µM*.
Cc1cc(C)c(C)c(S(=O)(=O)N2CCN(C(=O)C3CSC4(C)CCC(=O)N34)CC2)c1C (configuration not stated) was read as Pf growth 96h inconclusive and Pf growth 48h 10µM*.
Screening CCOc1ccc(/C=N/OCC(=O)NCc2ccco2)cc1 returned Pf growth 96h 14%, Cycloheximide cs 11, Shiga inhibitor -13 and Pf growth 48h 1%.
`Cc1ccc(-c2cc(-c3ccc(C)cc3)[n+](-c3ccc(C(=O)[O-])cc3)c(-c3ccc(C)cc3)c2)cc1` gave Pf growth 96h inconclusive and Pf growth 48h 3.7µM*.
`O=C(Cn1nnc(-c2ccccc2)n1)NNC(=O)c1ccco1` gave Pf growth 96h 36%, Cycloheximide cs 1, Shiga inhibitor 10 and Pf growth 48h 2%.
`CCN(C(=O)Cn1c(=O)oc2ccccc21)c1ccc(C)c(C)c1` gave Pf growth 96h 25%, Cycloheximide cs -5, Shiga inhibitor 17 and Pf growth 48h inconclusive.

From PubChem
